Sampled rows, rich in hits. Any-hit rate of the full collection: about 1.2%.
RGS7-Gao: modulates binding of RGS7 to human Galphao | P09471 | actives 0.35% (n = 220,000) | Multiplexed bead flow cytometry; actives lie on both sides | binding response (% of control), % at 10 µM; in the data active means binding response below about 49% or above about 150%; inconclusive means no clear call, values can overlap the other calls; inactive means in between;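 further: fluorescent Galphao held in activated GDP-AlF4 state binding bead-coupled RGS7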
Target sequence (P09471 whole entry, looked up): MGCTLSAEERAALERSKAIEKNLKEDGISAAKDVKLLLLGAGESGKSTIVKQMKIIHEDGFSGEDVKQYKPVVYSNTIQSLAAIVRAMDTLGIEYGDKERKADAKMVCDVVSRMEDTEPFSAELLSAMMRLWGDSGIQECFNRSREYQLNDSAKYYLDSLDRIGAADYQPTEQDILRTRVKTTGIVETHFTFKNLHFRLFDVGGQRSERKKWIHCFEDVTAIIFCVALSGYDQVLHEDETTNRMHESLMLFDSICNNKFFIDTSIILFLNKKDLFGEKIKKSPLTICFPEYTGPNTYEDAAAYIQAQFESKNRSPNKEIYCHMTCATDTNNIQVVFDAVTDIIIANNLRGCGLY
GSH bead fluor: GSH bead compound fluorescence profile. GSH beads flow cytometry, compound fluorescence 488/530 nm; stronger effect = higher value. actives 0.25% (n = 190,000). fluorescence (KMESF) at 10 µM; in the data active means fluorescence above about 89;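 further: glutathione beads carrying GST-tagged Bcl family fusion proteins plus one bare bead set; values are compound well signal with DMSO vehicle wells as background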
RGS8-Gao: human RGS8-Galphao interaction regulation. P09471. actives 0.34% (n = 220,000). response (percent of control binding), % at 10 µM. multiplexed bead flow cytometry, RGS8-Galphao binding; actives lie on both sides. AID 1423; in the data active means response below about 60% or above about 140%; inactive means in between;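 further: Galphao activated as the GDP aluminium fluoride complex binding bead-coupled RGS8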
RGS16-Gao: RGS16-Galphao interaction regulator (human); O15492+P09471; bead-based flow cytometry RGS16-Galphao binding, fluorescence; actives lie on both sides; binding response (% of control), % at 10 µM; actives 0.38% (n = 220,000); AID 1441;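 further: Galphao activated by GDP with aluminum fluoride before binding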
RGS4-Gao reg: human RGS4-Galphao interaction regulation; P09471; Multiplexed bead flow cytometry, RGS4-Galphao binding; actives lie on both sides; binding response (% of control), % at 10 µM; actives 0.33% (n = 220,000); in the data active means binding response below about 49% or above about 150%; inactive means in between;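 further: fluorescent Galphao activated with aluminum fluoride binding bead-coupled RGS4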
Avidin bead fluor: compound fluoresces at 488/530 nm on avidin beads | compound fluorescence 488/530 nm, flow cytometry; stronger effect = higher value | fluorescence (KMESF) at 10 µM | actives 0.38% (n = 220,000); in the data active means fluorescence above about 47
RGS4-Gao HTS: modulates binding between human RGS4 and Galphao; shares compounds with RGS16-Gao; multiplexed bead flow cytometry, RGS–Galpha-o binding; RGS4–Galpha-o binding response, % at 10 µM; actives 99% (n = 1,600); AID 1504;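 further: fluorescently labeled Galpha-o bound to GDP with aluminium fluoride binding biotinylated RGS beads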
Target sequence (P09471 whole entry, looked up): as above
Target sequence (P49798 whole entry, looked up): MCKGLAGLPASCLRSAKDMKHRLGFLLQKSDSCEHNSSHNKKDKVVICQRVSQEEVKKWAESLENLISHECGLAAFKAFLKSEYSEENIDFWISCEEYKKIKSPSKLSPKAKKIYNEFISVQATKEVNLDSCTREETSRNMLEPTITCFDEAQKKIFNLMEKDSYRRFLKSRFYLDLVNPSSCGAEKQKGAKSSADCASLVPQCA
Biotin-avidin: counter-screen: compounds disrupting biotin binding to avidin beads | shares compounds with RGS16-Gao | streptavidin beads, fluorescein-biotin binding, flow cytometry | inhibition, % at 10 µM | 1,700 tested, under 10 active | AID 1783;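 active means inhibition above 50%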;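 further: median green fluorescence of gated singlet beads compared with DMSO control wells; 0% = DMSO wells and 100% = complete loss of bead fluorescence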
RGS8-Gao confirm: RGS8-Galphao interaction regulation, single point confirmation; AID 1836; shares compounds with RGS16-Gao; actives 3% (n = 1,700); binding response (% of control), % at 10 µM; bead-based flow cytometry RGS8-Galphao binding, fluorescence; actives lie on both sides; in the data active means binding response below about 72% or above about 130%; inactive means in between;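 further: Galphao activated as GDP AlF4 complex before binding bead RGS8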
RGS7-Gao single: confirmation of regulators of human RGS7-Galphao interaction; shares compounds with RGS16-Gao; bead-based flow cytometry RGS7-Galphao binding; actives lie on both sides; response (percent of control binding), % at 10 µM; actives 7.8% (n = 1,700); in the data active means response below about 75% or above about 130%; inactive means in between;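 further: fluorescent Galphao activated with GDP and aluminum fluoride binding bead-coupled RGS7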
RGS16-Gao single: confirmation of regulators of human RGS16-Galphao interaction. shares compounds with RGS16-Gao. bead-based flow cytometry, RGS16-Galphao binding; actives lie on both sides. response (% of control binding), % at 10 µM. actives 4% (n = 1,700). AID 1838; in the data active means response below about 74% or above about 130%; inactive means in between;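 further: Galphao activated as the GDP aluminium fluoride complex binding bead-coupled RGS16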
RGS4-Gao single: confirmation of regulators of human RGS4-Galphao interaction | shares compounds with RGS16-Gao | RGS4-Galphao binding, multiplexed bead flow cytometry; actives lie on both sides | binding response (% of control), % at 10 µM | actives 4% (n = 1,700) | AID 1840; in the data active means binding response below about 74% or above about 130%; inactive means in between
RGS19-Gao conf: confirmation of regulators of human RGS19-Galphao interaction; shares compounds with RGS16-Gao; bead-based flow cytometry RGS19-Galphao binding; actives lie on both sides; response (percent of control binding), % at 10 µM; actives 5% (n = 1,700); AID 1841; in the data active means response below about 50% or above about 160%; inactive means in between;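 further: 100% = no compound control and 0% = blank background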
* = called active by the depositor; ? = inconclusive; . = no result given; [ ] = dose if it differs, or a comment. Unless noted, how the calls were made is not given here.

SMILES	RGS7-Gao	GSH bead fluor	RGS8-Gao	RGS16-Gao	RGS4-Gao reg	Avidin bead fluor	Biotin-avidin	RGS8-Gao confirm	RGS7-Gao single	RGS16-Gao single	RGS4-Gao single	RGS19-Gao conf	others
O=C(C1CCN(S(=O)(=O)c2cccnc2)CC1)N1CCN(c2cccc(Cl)c2)CC1	11*	25	27*	62	35*	1	-1	99	99	101	99	95
Cc1ccc(CSCCNC(=O)CSc2ccccc2)cc1	101	6	101	104	98	1	.	.	.	.	.	.
COc1ccc(-c2noc(=O)n2CC(=O)N2CCC(Cc3ccccc3)CC2)cc1	97	11	98	102	93	11	.	.	.	.	.	.
CCC1CCC2(CC1)NC(CO)(CO)CO2 (centres undefined)	119	23	145*[activator]	318	115	26	0	107	106	109	106	100	RGS4-Gao HTS=115*
CCCCN(C(=O)c1ccc(Cl)c([N+](=O)[O-])c1)c1c(N)n(CCC)c(=O)[nH]c1=O	106	7	103	110	105	26	.	.	.	.	.	.
O=C(N/N=C\c1c(O)ccc2ccccc12)c1ccc(Cn2cccn2)o1	58	9	43*	12*	57	1	-1	94	88	90	93	128	RGS4-Gao HTS=57*
O=C(NNC(=O)C1CC=CCC1C(=O)O)c1ccc(Cl)cc1 (centres undefined)	97	24	100	98	97	10	.	.	.	.	.	.
CC(C)CC(=O)Nc1cccc(C(C)O)c1 (centres undefined)	203*[activator]	9	90	151	115	173*	2	102	106	99	102	137	RGS4-Gao HTS=115*
Cc1ccc(-c2nn(CC(=O)N3CCOCC3)c(=O)c3ccccc23)cc1S(=O)(=O)N(C)C	?	.	116	152	163*[activator]	62*	1	102	102	100	100	110
CCC(C(=O)N1CCN(c2ccccn2)CC1)n1nc(C)n2c(cc3occc32)c1=O (centres undefined)	100	27	100	101	102	39	.	.	.	.	.	.
CC1CC(=O)C(C2c3ccccc3CCN2C(=O)CCl)C(=O)C1 (centres undefined)	106	10	100	100	99	13	.	.	.	.	.	.
COc1cc(NC(=O)c2ccc(COc3ccccc3Br)o2)cc(OC)c1OC	126	30	112	208*[activator]	149	77*	2	96	91	94	95	82	RGS4-Gao HTS=149*
CCOC(=O)/C(C#N)=C/Nc1ccsc1C(=O)OC	?	.	92	88	85	3	.	.	.	.	.	.
Cn1c(=S)[nH]c2[nH]c(=O)cnc2c1=O	97	11	101	104	100	13	.	.	.	.	.	.
FC(F)C(F)(F)c1cc(-c2ccc(Cl)cc2)n[nH]1	?	.	104	108	110	5	.	.	.	.	.	.
COc1ccc(OCC(O)CNC(=O)Nc2cc(F)ccc2C)cc1 (centres undefined)	?	.	104	96	102	7	.	.	.	.	.	.
COc1cc(C(=O)Nc2ccc3c(c2)CCN3C(C)=O)cc(OC)c1OC	186*[activator]	34	109	170	207*[activator]	21	0	107	112	111	106	118
CC(=O)C1=C(C)NC(=O)NC1c1ccc(Cl)cc1 (centres undefined)	93	11	97	98	96	9	.	.	.	.	.	.
Cc1cccc(-n2ncc3c(N4CCOCC4)ncnc32)c1	63	17	59*	9	65	3	2	102	105	103	105	93	RGS4-Gao HTS=65*
CCC/C(O)=C1\C(=O)CC(c2ccccc2)CC1=NCCc1c(C)[nH]c2ccc(C)cc12 (centres undefined)	52	16	52*	14*	52	2	.	.	.	.	.	.	RGS4-Gao HTS=52*
CSc1ccc(/C=C/C(=O)NC(=O)c2ccccc2O)cc1	93	11	93	95	93	19	.	.	.	.	.	.
COC(=O)c1cccc(NC(=O)c2onc3c2CCCC3)c1	101	16	100	98	100	17	.	.	.	.	.	.
CNC(=O)COc1ccc(C=O)cc1OC	86	4	72	11*	91	7	-1	101	98	100	100	97	RGS4-Gao HTS=91*
COc1ccc(C(CC(=O)O)NS(=O)(=O)c2ccc(C)cc2)cc1 (centres undefined)	101	17	99	97	99	32	.	.	.	.	.	.
CCOc1ccc(-n2nc3c(SCCN4CCCC4)nnc(C)c3c2C)cc1	210*[activator]	12	121	202*[activator]	183*[activator]	40	0	99	88	97	91	92
SMILES	RGS7-Gao	GSH bead fluor	RGS8-Gao	RGS16-Gao	RGS4-Gao reg	Avidin bead fluor	Biotin-avidin	RGS8-Gao confirm	RGS7-Gao single	RGS16-Gao single	RGS4-Gao single	RGS19-Gao conf	others
CNC(=O)c1c(NC(=O)c2cccc(N3C(=O)CCC3=O)c2)sc2c1CCC2	?	.	3.9*	-3.7*	-2.7*	-1	-1	98	101	101	103	100
COc1ccc(NC(=S)NCCc2ccccc2)c(OC)c1	100	35	104	109	103	6	.	.	.	.	.	.
CCCCCCC(=O)Nc1nnc(CC)s1	110	19	117	160	104	6	.	.	.	.	.	.
Cc1cc(NC(=O)CSc2nc(C(C)C)nc3sc(C)c(C)c23)no1	101	31	100	102	98	12	.	.	.	.	.	.
O=C(Nc1ccccc1F)C1CCN(C(=O)Cc2ccccc2)CC1	104	28	95	63	109	2	.	.	.	.	.	.
Cc1cccc(C(=O)NNC(=O)C2CCCO2)c1 (centres undefined)	14*	24	12*	1.0*	21*	-2	1	120	137*[activator]	124	132*[activator]	135
NC(=O)NC(=O)COC(=O)c1cccc(S(=O)(=O)N2CCCCCC2)c1	?	.	96	95	98	13	.	.	.	.	.	.

Screening data (PubChem)
